The source made the active and inactive calls. Rule for the calls: active = hit-call score of the fitted dose curve at least 0.9, where 1 is the maximum; inactive = score below 0.9.

Read-out in this experiment: X-box binding protein 1 (XBP1), XBP1 (gene 7494)
Briefly: LTEA_HepaRG_XBP1: Life Technologies and Expression Analysis (LTEA) Assay for X-box binding protein 1 (XBP1) using HepaRG (AID 2283540). Conditions: mRNA level, 48 h; actives raise or lower the signal. As for the experimental part:
LTEA_HepaRG is a cell based, multiplexed-readout assay that uses HepaRG, a human liver cell line, with measurements taken at 48 hours after chemical dosing on a 96-well plate.LTEA_HepaRG_XBP1 is one of 102 assay component(s) measured in the LTEA HepaRG cell culture assay. It is a marker of Diseases associated with XBP1 including Major Affective Disorder 7 and Bipolar Disorder.Data from the assay component LTEA_HepaRG_XBP1 was analyzed into 1 endpoint. This assay endpoint, LTEA_HepaRG_XBP1, was analyzed with bidirectional fitting relative to DMSO as the negative control and baseline of activity. Using a type of inducible reporter, measures of mRNA induction for gain or loss-of-signal activity can be used to understand regulation of transcription factor activity. To generalize the intended target to other relatable targets, this assay endpoint is annotated to the dna binding intended target family, where the subfamily is basic leucine zipper.
A total of 1060 chemcials from the ToxCast library were tested in eight-point concentration-response experiments. Cell culture and cytotoxicity assays were conducted at Thermo Fisher Scientific's Custom Services facility (Madison, WI). A single lot of human HepaRG cells (Thermo Fisher Scientific, Frederick, MD) was used for the cell culture experiments. 96-well format collagen type I coated plates of human HepaRG cells were prepared using established methods. Briefly, cryopreserved HepaRG cells were thawed, plated at a density of approximately 100,000 cells/well in HepaRG Thaw, Plate, and General Purpose media (HPRG770, Thermo Fisher Scientific), and incubated for 48 hours. 0.5% DMSO was selected as vehicle control to balance the requisite need of DMSO in HepaRG cultures to maintain differentiation (for example, baseline metabolism, proportions of hepatocytes vs. cholangiocytes), while enabling further hepatic receptor pathway activation (for example, PXR and CAR) in response to chemical exposure. 48 hours after plating, the culture medium was replaced with HepaRG Serum-Free Incudtion Media. Cells were exposed to each test chemical in duplicate and maintained in CO2 incubators for another 48 hours. Chemical plates were thawed to room temperature and 200x concentrations of treatment groups were prepared. 8-point conentration-reponse curves were made with the highest exposure at 100 uM, followed by half-log dilutions, all in 0.5% DMSO. Each test plate contained variouse controls, induction positive controls (1mM phenobarbital), cytotoxicity positive controls ([…] aflatoxin B1), vehicle controls (0.5% DMSO), and total lysis controls (0.5% DMSO). Cell morphology images were taken using an Essen IncuCyte FLR automated microscope, with six 96-well plates imaged in about 24 minutes. Images were captured and exported and JPEG files. Spent culture media was transfered to black-well plates for the LDH assay, and remaining media was sorted at -80 C for later use. Cells were treated with RLT buffer and frozen until shipped for gene expression analysis. Total RNA was isolated from the cell suspension in 75 uL of Buffer RLT (Qiagen, Germantown, MD 20874) by Quintiles/Expression Analysis (Durham, NC) using a custom isolation procedure. Total RNA from each plate well was transferred to a preamplification plate. Fluidigm's 96.96 Dynamic ArrayTM (Fluidigm, Amsterdam, the Netherlands) technology was used for gene expression analyses by quantitative reverse transcription polymerase chain reaction (qRT-PCR, performed by Quintiles/Expression Analysis, Durham, NC)89. Standard TaqManTM Assays (Applied Biosystems/ThermoFisher Scientific, Foster City, CA) were used to assess the expression of 93 genes selected based on their selectivity and sensitivity to important hepatic receptors known to be modulated by environmental chemicals; importance in human hepatocyte functionality; and hepatotoxicity. […]
As for `CCOCCO`, the compound was called inactive. In the case of `CC(C)=CCC/C(C)=C/CO`, the outcome was inactive. In the case of `COC(=O)c1ccccc1O`, the compound was called inactive. On to `Cc1ccc(N)cc1O`, for which the outcome was inactive. Consider `Nc1cccc(N)c1`, for which the compound was called inactive. For the compound `Cn1c(=O)cc(Oc2ccc(F)cc2F)c2cnc(NCC(C)(C)O)nc21`, the call was inactive.

Take `CCOC(=O)c1ccc(C2CCC(NC[C@H](O)COc3ccc(O)c(NS(C)(=O)=O)c3)CC2)cc1` (stereo not given in full): the compound was called inactive. For the compound `CC/C(=C\C(=N/O)C(N)=O)C(C)[N+](=O)[O-]` (stereo not given), the call was inactive. Still for that read-out and setting: as for `CC(O)CN(CCN(CC(C)O)CC(C)O)CC(C)O` (stereo not given), the entry is “inactive”; as for `O=C1CCC(N2C(=O)c3ccccc3C2=O)C(=O)N1` (stereo not given), “inactive”; as for `NC(=O)NO`, “inactive”. Turning to `COc1ccc(/C=C/S(=O)(=O)NC(=O)c2ccc(C)cc2Cl)cc1`, the call was inactive.

Regarding `CC(C)(O)c1coc(S(=O)(=O)NC(=O)Nc2c3c(cc4c2CCC4)CCC3)c1`, the compound was called inactive. On the same count and under the same terms, as for `C[C@](N)(Cc1ccc(O)c(O)c1)C(=O)O`, the entry is “inactive”. In the case of `CC[C@H](C)C(=O)O[C@H]1C[C@@H](C)C=C2C=C[C@H](C)[C@H](CC[C@@H]3C[C@@H](O)CC(=O)O3)[C@H]21`, the call was inactive. The same measure, in the same setting: as for `COC(=O)CC(=O)OC`, the entry is “inactive”.

Consider `CNCc1ccc(NC(=O)c2c[nH]c3c2C(=O)CCC3)cc1`, for which the call was inactive. Same read-out and setting: as for `O=C(O)CC(O)C(=O)O` (stereo not given), the entry is “inactive”.

Take `O=c1n(CC2CO2)c(=O)n(CC2CO2)c(=O)n1CC1CO1` (stereo not given): the outcome was inactive. In the case of `CCCCC(CC)COC(=O)CCCCCCCCC(=O)OCC(CC)CCCC` (stereo not given), the compound was classed as inactive.

As to `CCNc1ccccc1`, the outcome was inactive.

Regarding `CCc1cc(SCc2sc(-c3ccc(C(F)(F)F)cc3)nc2CN2CCN(c3ccc(OC)cc3)CC2)ccc1OCC(=O)O`, the AC50 is 94 µM (active). In the case of `Cc1ccc(C)c(O)c1`, the result was inactive.

For the compound `O=C(OC[C@H]1O[C@@H](OC(=O)c2cc(O)c(O)c(OC(=O)c3cc(O)c(O)c(O)c3)c2)[C@H](OC(=O)c2cc(O)c(O)c(OC(=O)c3cc(O)c(O)c(O)c3)c2)[C@@H](OC(=O)c2cc(O)c(O)c(OC(=O)c3cc(O)c(O)c(O)c3)c2)[C@@H]1OC(=O)c1cc(O)c(O)c(OC(=O)c2cc(O)c(O)c(O)c2)c1)c1cc(O)c(O)c(OC(=O)c2cc(O)c(O)c(O)c2)c1`, the call was inactive. On the same count and under the same terms, as for `Fc1ccccc1[C@@H](F)COC1CCC(Nc2ncnc3[nH]ncc23)CC1` (stereo not given in full), the entry is “inactive”; as for `CC[C@H]1CC[C@H](NCc2cc3c(cc2OC)[C@H]2C[C@H]2C(=O)N3C)[C@H](c2ccccc2)N1`, “inactive”; as for `CNS(=O)(=O)c1cc(C(=O)N2CCC(CCN3C4CCC3CC(n3c(C)nc5ccccc53)C4)(c3cccc(F)c3)CC2)c(Cl)cc1F` (stereo not given), “inactive”.

Consider `O=C1CCCCCN1`, for which the outcome was inactive. On the same count and under the same terms, as for `CC[C@H]1OC(=O)[C@H](C)[C@@H](O[C@H]2C[C@@](C)(OC)[C@@H](O)[C@H](C)O2)[C@H](C)[C@@H](O[C@@H]2O[C@H](C)C[C@H](N(C)C)[C@H]2O)[C@](C)(O)C[C@@H](C)C(=O)[C@H](C)[C@@H](O)[C@]1(C)O`, the entry is “inactive”.

Turning to `CCCN(C1CCN(C(=O)C2CCNCC2)CC1)[C@@H]1CCc2ccc(OC)cc2C1`, the half-maximal activity concentration (AC50) was 28.2 µM (active).

With `Cn1c(=O)c2c(ncn2C)n(C)c1=O`, the result was inactive. The same measure, in the same setting: as for `CC(C)=CCCC(C)=CC=O`, the entry is “inactive”. In the case of `O=C(NS(=O)(=O)/C=C/c1ccccc1)c1ccc(F)cc1Cl`, the half-maximal activity concentration (AC50) is 26.3 µM (active).

As to `Cc1c(-c2cccnc2)c2ccccc2n1CCCCC(=O)O`, the compound was called inactive. As for `CC(C)CCO`, the call was inactive. For `COc1cccc(-c2ccc(/C=C\CN3CCCCCC3)cc2Cl)c1`, the call was inactive. As for `C=CCCCCCCCCC(=O)O`, the compound was classed as inactive. Regarding `CCn1nc(Cc2ccccc2)cc1C1CCN(C[C@H]2C[C@H](N(C)[C@@H](C(=O)O)C(C)C)C[C@@H]2c2cccc(F)c2)CC1`, the compound was called inactive. With `COc1ccc2sc(C(=O)Nc3nnn[nH]3)c(OC(C)C)c2c1`, the result was inactive. Consider `Cc1[nH]cnc1C[C@H]1CCc2c(C)c3ccccc3n2C1=O`, for which the half-maximal activity concentration (AC50) is 10.4 µM (active).
